# Laboratory results: PubChem BioAssay
# The source made the active and inactive calls. Rule as the data show it, unless noted: active = inhibition above about 80%; inactive = the rest.
# Columns and labels:
# [1] = molecular target: NAD(+) hydrolase SARM1 (Homo sapiens) (UniProt Q6SZW1); experiment: SARM1 TIR NADase inhibitors, cell lysate, NAD-Glo luminescence (AID 1508614;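 active = compound whose remaining NAD level is above about 45 nM, limit read from the data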;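 also: higher remaining NAD means stronger inhibition of SARM1 NADase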); details: SAM-TIR HEK293T lysate NADase, at 1 µM, stronger effect = higher value
# Chain of NAD(+) hydrolase SARM1 (Homo sapiens) (Q6SZW1 whole entry, looked up): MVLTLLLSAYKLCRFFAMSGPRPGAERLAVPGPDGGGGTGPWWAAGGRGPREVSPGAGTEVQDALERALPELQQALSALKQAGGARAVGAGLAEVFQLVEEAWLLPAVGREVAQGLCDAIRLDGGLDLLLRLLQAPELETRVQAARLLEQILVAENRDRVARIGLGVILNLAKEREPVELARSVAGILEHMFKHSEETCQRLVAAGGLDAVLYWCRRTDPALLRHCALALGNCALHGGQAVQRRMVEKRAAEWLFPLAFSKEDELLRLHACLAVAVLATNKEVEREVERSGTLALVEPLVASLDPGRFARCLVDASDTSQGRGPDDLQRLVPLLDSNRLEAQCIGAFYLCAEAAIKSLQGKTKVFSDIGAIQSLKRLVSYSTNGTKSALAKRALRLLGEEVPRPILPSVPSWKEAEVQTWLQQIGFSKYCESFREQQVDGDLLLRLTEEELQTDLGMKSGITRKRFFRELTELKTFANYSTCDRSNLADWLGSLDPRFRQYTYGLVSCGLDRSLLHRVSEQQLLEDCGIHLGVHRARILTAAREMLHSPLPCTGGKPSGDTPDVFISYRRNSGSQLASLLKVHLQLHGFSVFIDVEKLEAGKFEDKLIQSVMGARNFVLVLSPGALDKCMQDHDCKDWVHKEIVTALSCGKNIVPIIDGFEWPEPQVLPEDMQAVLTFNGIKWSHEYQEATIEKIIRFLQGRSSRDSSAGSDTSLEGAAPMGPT
# [2] = LFS_MB_P medulloblastoma growth inhibition, cell-based, chromothripsis tumors, cisplatin or BGB combos (AID 1671449); details: LFS_MB_P medulloblastoma cells;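 also: cells exposed for 96 hours; 0% = vehicle DMSO and 100% = killing by high DMSO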
# [3] = HDN33 neuroblastoma growth inhibition, cell-based, chromothripsis tumors, cisplatin or BGB combos (AID 1671450); details: HDN33 neuroblastoma cells, stronger effect = higher value;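 also: cells exposed to compound for four days; 0% = vehicle DMSO and 100% = cell killing by high DMSO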
# [4] = ICB984 medulloblastoma cell growth inhibition, synergistic combos for chromothripsis tumors, cisplatin or BGB combos (AID 1671451; call rule not given here;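 also: cells exposed for 96 hours before readout; 0% = vehicle DMSO and 100% = killing by high DMSO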); details: ICB984 medulloblastoma cells, drug combinations, stronger effect = higher value
# [5] = LFS_MB_1R medulloblastoma cell growth inhibition, synergistic combos for chromothripsis tumors, cisplatin or BGB combos (AID 1671452); details: LFS_MB_1R medulloblastoma cells, stronger effect = higher value;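 also: cells exposed for 96 hours before readout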
# [6] = HTB85 osteosarcoma cell growth inhibition, synergistic combos for chromothripsis tumors, BGB or cisplatin IC20 combos (AID 1671453); details: HTB85 osteosarcoma cells, drug combinations, stronger effect = higher value;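 also: cells exposed for 96 hours before readout; 0% = vehicle DMSO and 100% = high DMSO killing control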
# [7] = CRL2098 osteosarcoma cell growth inhibition, synergistic combos for chromothripsis tumors, BGB or cisplatin IC20 combos (AID 1671454); details: CRL2098 osteosarcoma cells, drug combinations, stronger effect = higher value;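 also: cells exposed for 96 h before readout; 0% = vehicle DMSO and 100% = killing by high DMSO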
# [8] = HD-MB03 medulloblastoma cell growth inhibition, synergistic combos for chromothripsis tumors, BGB or cisplatin IC20 combos (AID 1671455; in the data active = inhibition above about 83%;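 also: 0% = vehicle DMSO and 100% = high DMSO as cytotoxic control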); details: HD-MB03 medulloblastoma cells, stronger effect = higher value
# [9] = UWB1.289 ovarian carcinoma cell growth inhibition, synergistic combos for chromothripsis tumors, BGB or cisplatin combos (AID 1671456); details: UWB1.289 ovarian carcinoma cells, stronger effect = higher value;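 also: cells exposed to compound for four days; 0% = vehicle DMSO and 100% = killing by high DMSO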
# [10] = LFS_MB_2R medulloblastoma cell growth inhibition, synergistic combos for chromothripsis tumors, cisplatin combos (AID 1671457); details: LFS_MB_2R medulloblastoma cells, stronger effect = higher value;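 also: cells exposed to compound for four days before readout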
# [11] = MDA-MB-436 breast carcinoma cell growth inhibition, synergistic combos for chromothripsis tumors, BGB or cisplatin combos (AID 1671458; call rule not given here;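 also: cells exposed for 96 hours; 0% = vehicle DMSO and 100% = killing by high DMSO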); details: MDA-MB-436 breast carcinoma growth inhibition, drug combinations, stronger effect = higher value
# [12] = UWB1.289_BRCA1 ovarian cancer growth, cell-based, BGB or cisplatin combinations (AID 1671459); details: UWB1.289 BRCA1 ovarian carcinoma, drug combinations, stronger effect = higher value
# [13] = human astrocyte viability loss, single and combined drugs, cytotoxicity control for chromothriptic childhood tumor combination screen, cell-based, BGB or cisplatin IC20 combos (AID 1671460); details: Human astrocytes, drug combinations, stronger effect = higher value;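 also: cells exposed to compounds for 96 hours before viability readout; 0% = vehicle and 100% = killing control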
# [14] = growth inhibition of BT084 medulloblastoma cells, cell-based, ICGC_MB145, cisplatin and BGB IC40 combos (AID 1671461); details: drug combinations, stronger effect = higher value;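 also: cells exposed to drugs for 96 hours; 0% = vehicle DMSO and 100% = high DMSO full killing control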
# [15] = growth inhibition of RCMB18 medulloblastoma cells, cell-based, cisplatin and BGB IC40 combos (AID 1671462); details: stronger effect = higher value;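 also: cells exposed to compound for four days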
# [16] = growth inhibition of CRL1545 osteosarcoma cells, cell-based, cisplatin and BGB IC20 combos (AID 1671464); details: stronger effect = higher value;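 also: cells exposed to compound for 96 hours before readout; 0% = vehicle DMSO and 100% = high DMSO killing control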
# [17] = measured here: combination with BGB IC40, at 0.05 µM
# [18] = measured here: with BGB IC20 combination, at 0.5 µM
# [19] = measured here: with cisplatin IC20 combination, at 0.5 µM
# [20] = measured here: combination with cisplatin, at 0.5 µM
# [21] = measured here: combination with cisplatin, at 5 µM
compound,measurement,setting,value
C=CC1=C(C)C2=CC3=NC(=C(CC(=O)O)C4=NC(=C(C)C4=C(O)O)C=c4[nH]c(c(C)c4CC)=CC1=N2)C(CCC(=O)O)C3C (centres undefined),remaining NAD,[1],10 nM (inactive)
same,inhibition,"[2]; at 0.5 µM, stronger effect = higher value",-22.2% (inactive)
same,inhibition,"[2]; measured here: combination with BGB IC20, at 0.005 µM",-27.4%
same,inhibition,"[2]; measured here: combination with BGB IC40, at 0.005 µM",-20.4%
same,inhibition,[2]; [17],-7.95%
same,inhibition,"[2]; measured here: combination with cisplatin, at 0.5 µM, stronger effect = higher value",-18.8%
same,inhibition,"[2]; measured here: combination with cisplatin, at 5 µM, stronger effect = higher value",-59.6%
same,inhibition,"[3]; BGB combo, at 5 µM",-5.94%
same,inhibition,[3]; at 0.5 µM,-6.06% (inactive)
same,inhibition,"[3]; cisplatin combo, at 5 µM",3.3%
same,inhibition,[3]; [18],-2.85%
same,inhibition,[3]; [19],8.33%
same,inhibition,"[3]; single agent, at 5 µM",10.4%
same,inhibition,"[4]; BGB IC20 combo, at 0.005 µM",-23.1%
same,inhibition,"[4]; BGB IC40 combo, at 0.005 µM",-25.1%
same,inhibition,"[4]; BGB IC40 combo, at 0.05 µM",-20%
same,inhibition,[4]; at 0.5 µM,-26.5% (inactive)
same,inhibition,"[4]; cisplatin combo, at 0.05 µM",-20%
same,inhibition,"[4]; cisplatin combo, at 0.5 µM",-42.5%
same,inhibition,"[4]; cisplatin combo, at 5 µM",-25.5%
same,inhibition,"[4]; measured here: 5 uM single agent, at 5 µM",5.39%
same,inhibition,[5]; at 0.5 µM,-18.3% (inactive)
same,inhibition,[5]; [17],-22.1%
same,inhibition,[5]; [20],-13.2%
same,inhibition,[5]; [21],-2.96%
same,inhibition,[6]; at 0.5 µM,-16.7% (inactive)
same,inhibition,"[6]; measured here: with BGB IC20, at 0.5 µM",-29.2%
same,inhibition,"[6]; measured here: with BGB IC20, at 5 µM",-11.5%
same,inhibition,"[6]; measured here: with cisplatin IC20, at 0.5 µM",-27.9%
same,inhibition,"[6]; measured here: with cisplatin IC20, at 5 µM",-1.9%
same,inhibition,"[6]; single agent, at 5 µM",1.12%
same,inhibition,[7]; at 0.5 µM,-39.9% (inactive)
same,inhibition,"[7]; measured here: combination with BGB at IC20, at 0.5 µM",-14.4%
same,inhibition,"[7]; measured here: combination with cisplatin at IC20, at 0.5 µM",-71.5%
same,inhibition,[8]; at 0.5 µM,-9.12% (inactive)
same,inhibition,"[8]; measured here: combo with BGB at IC20, at 0.5 µM",-0.977%
same,inhibition,"[8]; measured here: combo with cisplatin at IC20, at 0.5 µM",-18.8%
same,inhibition,[9]; at 0.5 µM,-0.22% (inactive)
same,inhibition,"[9]; measured here: inhibition with BGB combination, at 0.05 µM",-17.7%
same,inhibition,"[9]; measured here: inhibition with cisplatin combination, at 0.05 µM",-4.64%
same,inhibition,[10]; at 0.5 µM,-20% (inactive)
same,inhibition,[10]; [20],-3.5%
same,inhibition,[10]; [21],-14.7%
same,inhibition,[11]; at 0.5 µM,-19% (inactive)
same,inhibition,"[11]; measured here: BGB combination, at 0.5 µM",-19.5%
same,inhibition,"[11]; measured here: BGB combination, at 5 µM",-14.7%
same,inhibition,"[11]; measured here: cisplatin combination, at 0.5 µM",-36.2%
same,inhibition,"[11]; measured here: cisplatin combination, at 5 µM",-11.5%
same,inhibition,"[12]; BGB combination, concentration series, at 5 µM",12.6%
same,inhibition,[12]; at 0.5 µM,-3.06% (inactive)
same,inhibition,"[12]; cisplatin combination, concentration series, at 5 µM",10.4%
same,inhibition,[13]; at 0.5 µM,-8.5% (inactive)
same,inhibition,"[13]; measured here: combo with BGB IC20, at 0.5 µM",-9.9%
same,inhibition,"[13]; measured here: combo with cisplatin IC20, at 0.5 µM",-17.9%
same,inhibition,[14]; at 0.5 µM,-4.34% (inactive)
same,inhibition,"[14]; cisplatin combination, at 0.5 µM",3.74%
same,inhibition,"[14]; cisplatin combination, at 5 µM",-40.8%
same,inhibition,"[14]; measured here: BGB IC40 combination 0.05 uM, at 0.05 µM",-3.49%
same,inhibition,"[14]; single agent, at 5 µM",-10.5%
same,inhibition,[15]; at 0.5 µM,-15.6% (inactive)
same,inhibition,"[15]; cisplatin combo, at 5 µM",30.7%
same,inhibition,"[15]; measured here: BGB IC40 combination, at 0.05 µM",-38.7%
same,inhibition,[15]; [20],-5.59%
same,inhibition,"[15]; single agent, at 5 µM",-26.5%
same,inhibition,[16]; at 0.5 µM,-23.9% (inactive)
same,inhibition,[16]; [18],2.58%
same,inhibition,[16]; [19],-37.1%
same,inhibition,"[16]; single agent, at 0.05 µM",3.9%
same,inhibition,"[16]; single agent, at 5 µM",17%
